The test system of one assay is Klebsiella pneumoniae. As to conditions: Concentration 32 ug.mL-1, ASSAY_TEST Inhibition of Bacterial Growth, detection method Absorption (OD600), MEDIA CAMHB, plate type 384well, NBS, CORNING #3640, time 18 hr.
In the next assay the test system is Candida albicans. The following applies: 32 ug/mL.
The subject of the next assay is Cryptococcus neoformans. The following applies: Concentration 32 ug.mL-1, ASSAY_TEST Inhibition of Fungal Growth, detection method Resazurin, Absorption (OD600-OD570), plate type 384well, NBS, CORNING #3640. In general terms: Alamar Blue is a resazurin reagent that responds to reducing activity.

Several values for one entry are separate records, joined by “and”; a condition that tells them apart may be missing. Identical values can stand only once. Measured potencies and affinities stand elsewhere.

In the case of `N#Cc1cc(C#N)c(NC2CCN(Cc3ccccc3)CC2)nc1N`, the Inhibition (as a rule, the change of the read-out against control, counted positive when it falls) in the assay with Klebsiella pneumoniae (32 ug/mL) was 9.31% and 4.29%; with Candida albicans it was 1.61% and 2.76%; in the assay on Cryptococcus neoformans (32 ug/mL) it was -42.03% and -48.76%.

Consider `Cc1ccc(CNNC(N)=O)cc1.Cl`, for which the figures for the Inhibition with Klebsiella pneumoniae, in the assay on Candida albicans and with Cryptococcus neoformans were 11.02%, -0.27% and -5.64%, respectively.

Take `CCOC(=O)c1c[nH]c2ccc(OC)cc12`: the figures for the Inhibition in the assay with Klebsiella pneumoniae, in the assay with Candida albicans and with Cryptococcus neoformans were 1.49%, 3.61% and -7.29%, respectively.

For `O=C(NNCc1c[nH]c2ccccc12)c1cccc2ccccc12`, the Inhibition was 7.23% in the assay on Klebsiella pneumoniae, 1.53% in the assay on Candida albicans and -1.11% with Cryptococcus neoformans.

Regarding `N#CC1=C(Cl)Oc2c(ccc3ccccc23)C1c1ccccc1[N+](=O)[O-]` (stereo not drawn), the Inhibition in the assay on Klebsiella pneumoniae was 5.03%; in the assay with Candida albicans it was 3.33%; in the assay on Cryptococcus neoformans, -51.56%.

In the case of `N#Cc1c(Cl)nc(Cl)c(C#N)c1-c1ccccc1`, the Inhibition with Klebsiella pneumoniae is 19.31%; in the assay on Candida albicans, 34.6%; with Cryptococcus neoformans, -43.27%.

In the case of `COc1ccc2cc(C3C(C(C)=O)=C(C)Oc4nc5c(c(N)c43)CCCCC5)c(Cl)nc2c1` (stereo not drawn), the results for the Inhibition in the assay on Klebsiella pneumoniae, with Candida albicans and with Cryptococcus neoformans were 0.78%, 3.71% and -8.4%, respectively.

For the compound `NNC(=O)C1(NC(=O)c2ccccc2)CC1c1cccc(O)c1` (stereo not drawn), the Inhibition with Klebsiella pneumoniae was 19.56%; in the assay on Candida albicans, 0.45%; with Cryptococcus neoformans, -0.7%.

Take `O=C1NC(=O)C(=Cc2ccccc2)N1`: the Inhibition with Klebsiella pneumoniae was 12.73%; in the assay with Candida albicans, -0.05%; with Cryptococcus neoformans, -1.42%.

For `COc1ccc2c(c1)cc(CN(C)Cc1cn(Cc3ccccc3)nn1)n2C`, the Inhibition in the assay on Klebsiella pneumoniae was 5.47%; with Candida albicans it was 2.23%; with Cryptococcus neoformans, -55.57%.

As for `Nc1c2c(nc3ccc([N+](=O)[O-])cc13)CCCC2`, the Inhibition in the assay on Klebsiella pneumoniae is 16.59%; in the assay on Candida albicans it was 2.09%; in the assay with Cryptococcus neoformans, -74.97%.

The values are drawn from ChEMBL document CHEMBL4513135, “CO-ADD screening of IQOG CSIS (Spain) compounds”.
